Inconclusive results are not listed. Calls of active or inactive are those of the source. Unless noted, the call rests on the fitted dose curve; in most records, active means well fitted curve in the direction sought with a large enough effect; inconclusive means small, poorly fitted or top-dose-only effect, or another doubt; inactive means no such curve, though single readings can be large; an effect the other way counts as inactive or inconclusive.

Drawing on PubChem BioAssay (NCATS), this text covers Potency and outcome for 22 compounds.

Assay [1] concerns the target Tyrosyl-DNA phosphodiesterase 1 (Homo sapiens) (UniProt Q9NUW8). Kind of assay: Confirmation Assay for Inhibitors of Tyrosyl-DNA Phosphodiesterase (TDP1) (AID 489007). Further: potency means the concentration at half of the fitted maximal effect; nearly all actives have a fitted effect of over 40% in size. The following applies: recombinant human TDP1 enzymatic activity, dose-response. In a few lines: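 Recombinant human Tdp1 (1 nM final), expressed in E. coli, preincubated 15 min with compound. Then 15 nM 5'-biotin/3'-phosphotyrosine-FITC DNA substrate added for 5 min at room temperature. AlphaScreen beads (10 ug/ml) added for 10 min; cleavage gives signal loss.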

The nature of assay [2]: S16 Schwann cell PMP22 intronic element firefly luciferase assay (AID 624032). Further: nearly all actives have a fitted effect of over 30% in size. Further: potency means the concentration at half of the fitted maximal effect. The following applies: S16 rat Schwann cells, PMP22 element FLuc, 24 h; series mostly up to 57.5 µM. In outline: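 Rat S16 Schwann cells stably carrying firefly luciferase driven by a PMP22 intronic element, in 10% FBS, treated 24 h at 37 C. ONE-Glo luminescence normalized to PTC124 control and DMSO (0%); curves classed by r2, magnitude and activity.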

The test system of assay [3] is 7G8. Kind of assay: qHTS profiling for inhibitors of Plasmodium falciparum proliferation (AID 504749). Further: nearly all actives have a fitted effect of over 60% in size. Further: potency means the concentration at half of the fitted maximal effect. The conditions noted are these: P. falciparum in erythrocytes, SYBR Green DNA, 72 h; series mostly up to 28.7 µM. In outline:
(§1)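 P. falciparum-infected erythrocytes (0.3% parasitemia, 2.5% hematocrit) incubated with compound 72 h at 37 C, 5% CO2. Parasite DNA detected by SYBR Green after lysis, overnight at room temperature; normalised to 0.29 uM artemisinin and DMSO.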

The subject of assay [4] is DIV17. Described as above. The following applies: P. falciparum in erythrocytes, SYBR Green DNA, 72 h; series mostly up to 28.7 µM. In a few lines:
as §1

For assay [5], the system named is TAB109. Described as above. The following applies: P. falciparum in erythrocytes, SYBR Green DNA, 72 h; series mostly up to 28.7 µM. In a few lines: as §1
For assay [6], the system named is W2. The description is as above. The conditions noted are these: P. falciparum in erythrocytes, SYBR Green DNA, 72 h; series mostly up to 28.7 µM. In outline: as §1
Assay [7] can be described thus: S16 Schwann cell PMP22 intronic element beta-lactamase assay (AID 624044; calls by dose curve; further: nearly all actives have a fitted effect of over 15% in size). The conditions noted are these: S16 rat Schwann cells, PMP22 element beta-lactamase FRET, 24 h; ratio activity, negative = inhibition: at 38.3 µM (top of the series). In a few lines:
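Rat S16 Schwann cells with beta-Lac driven by a PMP22 intronic element, compound-treated 24 h at 37 °C. LiveBLAzer FRET B/G read: 460 nm normalized to potassium clavulanate vs DMSO; 535 nm FRET as viability; concentration-effect curves classified.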

The nature of assay [8]: Inducers of the Endoplasmic Reticulum Stress Response (ERSR) in human glioma: Validation (AID 504836). The conditions noted are these: human glioma cells, ER stress response reporter; series mostly up to 38.3 µM. In outline:
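Stably transfected U87-MG glioma cells carrying a GRP78-based luciferase sensor; 16 h compound incubation. Luminescence end-point read 10 min after Bright-Glo addition at room temperature.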

For assay [9], the target named is Cytochrome P450 3A4 (Homo sapiens) (UniProt P08684). The assay can be described thus: qHTS Assay for Inhibitors and Substrates of Cytochrome P450 3A4 (AID 884). Further: nearly all actives have a fitted effect of over 50% in size. The conditions noted are these: recombinant CYP3A4, Luciferin-PPXE luminescence; series mostly up to 57.1 µM. In outline:
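20 nM human CYP3A4 with 25 uM Luciferin-PPXE (at KM) in 200 mM KPO4, preincubated 10 min with compound; NADPH regeneration started a 60 min RT reaction. Luciferin detected by luminescence, normalized to 57 uM ketoconazole as full inhibition.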
(Quantitative high-throughput screening tests each substance at several concentrations.)

Assay [10] in a line: Confirmation and Secondary Assay for Modulators of Hemoglobin Beta Chain Splicing at IVS2 654 locus (AID 910).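 Further: HeLa cells stably carrying EGFP split by mutant beta-globin IVS2-654 intron.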 The following applies: HeLa EGFP-654 splicing reporter, GFP fluorescence, 48 h; series mostly up to 46.1 µM. In a few lines:
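HeLa cells stably expressing EGFP interrupted by β-globin IVS2-654 intron, seeded overnight in Opti-MEM/2% FCS, then treated 2 days at 37 °C. Restored splicing read as total peak GFP intensity per well by laser scanning cytometry (488 nm excitation, 500–520 nm emission); 500 nM antisense PNA as control.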

The nature of assay [11]: Confirmation and Secondary Assay for Modulators of Hemoglobin Beta Chain Splicing at IVS2 705 locus (AID 930).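 Further: HeLa cells stably expressing the EGFP-705 splicing reporter; GFP fluorescence per well restored by corrected splicing of the IVS2-705 intron in EGFP.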 The conditions noted are these: HeLa EGFP-705 splicing reporter, GFP fluorescence, 48 h; series mostly up to 46.1 µM. In a few lines:
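Splice-correction reporter: EGFP cDNA split by beta-globin intron 2 bearing the 705 mutation, stably in HeLa. Compound incubation 2 days, 37C; fluorescent objects 5-250 µm summed per well.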

Assay [12] concerns the target Cytochrome P450 3A4 (Homo sapiens) (UniProt P08684). The assay can be described thus: qHTS Assay for Activators of Cytochrome P450 3A4 (AID 885). Further: nearly all actives have a fitted effect of over 65% in size. The following applies: recombinant CYP3A4, Luciferin-PPXE luminescence, 60 min; series mostly up to 57.1 µM. In a few lines: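 20nM CYP3A4 + 25uM Luciferin-PPXE (=KM), 200mM KPO4; cpd 10 min RT; NADPH regen, 60 min RT; stop w/ detection buffer, 20 min; luminescence. Normalized to 57 uM ketoconazole.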

For assay [13], the target named is Alpha-galactosidase (Coffea arabica) (UniProt Q42656). Kind of assay: Counterscreen for Glucocerebrosidase Inhibitors: qHTS Assay for Coffee Bean alpha-Galactosidase at pH 4.5 (AID 957). The following applies: purified coffee bean alpha-galactosidase, fluorogenic substrate; series mostly up to 76.9 µM. In a few lines:
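Coffee bean enzyme (2 nM) with 80 uM 4-methylumbelliferyl alpha-D-galactopyranoside in 50 mM citric acid, 0.005% Tween-20, pH 4.5, 20 min at room temperature; compounds 0.7 nM–77 uM. Stopped at pH 10, fluorescence 365/440 nm; AC50 from Hill fits.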
A general note: A counterscreen serves to expose hits that act by an unwanted route or on another target.

Assay [14] has the same target. Kind of assay: Counterscreen for Glucocerebrosidase Inhibitors: qHTS Assay for Coffee Bean alpha-Galactosidase at pH 5.9 (AID 998). The following applies: coffee bean alpha-galactosidase enzyme assay; series mostly up to 76.9 µM. In outline:
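Green coffee bean enzyme (2 nM) with 4-methylumbelliferyl alpha-D-galactopyranoside (80 uM) in 50 mM citric acid, 0.005% Tween-20, pH 5.9, 20 min at room temperature; compounds 0.7 nM–77 uM. Stopped at pH 10, fluorescence Ex365/Em440; Hill-fit AC50.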

Cytochrome P450 3A4 (Homo sapiens), sequence (P08684 whole entry, looked up): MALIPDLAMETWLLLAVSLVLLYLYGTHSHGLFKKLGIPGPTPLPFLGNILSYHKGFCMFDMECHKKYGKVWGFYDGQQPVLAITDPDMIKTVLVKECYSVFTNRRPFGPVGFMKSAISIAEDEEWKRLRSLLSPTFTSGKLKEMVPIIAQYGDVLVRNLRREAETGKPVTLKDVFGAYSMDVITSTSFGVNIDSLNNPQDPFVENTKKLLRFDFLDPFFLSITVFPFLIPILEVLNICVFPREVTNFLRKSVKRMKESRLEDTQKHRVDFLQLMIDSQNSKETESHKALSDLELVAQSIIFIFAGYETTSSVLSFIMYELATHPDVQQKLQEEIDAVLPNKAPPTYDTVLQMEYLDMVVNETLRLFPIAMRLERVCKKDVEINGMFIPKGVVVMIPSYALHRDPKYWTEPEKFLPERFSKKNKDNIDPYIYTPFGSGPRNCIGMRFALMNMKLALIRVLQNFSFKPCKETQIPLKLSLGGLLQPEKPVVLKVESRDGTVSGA
Alpha-galactosidase (Coffea arabica), sequence (Q42656 whole entry, looked up): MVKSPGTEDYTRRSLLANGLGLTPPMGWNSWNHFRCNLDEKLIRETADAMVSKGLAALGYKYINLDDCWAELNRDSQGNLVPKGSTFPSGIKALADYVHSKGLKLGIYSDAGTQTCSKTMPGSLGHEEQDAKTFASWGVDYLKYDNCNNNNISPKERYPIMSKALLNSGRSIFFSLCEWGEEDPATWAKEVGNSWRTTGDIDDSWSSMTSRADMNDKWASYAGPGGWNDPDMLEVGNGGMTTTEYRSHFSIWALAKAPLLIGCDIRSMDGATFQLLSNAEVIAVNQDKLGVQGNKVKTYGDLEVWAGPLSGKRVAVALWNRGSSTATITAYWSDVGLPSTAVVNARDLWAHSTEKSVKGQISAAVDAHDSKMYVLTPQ
Tyrosyl-DNA phosphodiesterase 1 (Homo sapiens), sequence (Q9NUW8 whole entry, looked up): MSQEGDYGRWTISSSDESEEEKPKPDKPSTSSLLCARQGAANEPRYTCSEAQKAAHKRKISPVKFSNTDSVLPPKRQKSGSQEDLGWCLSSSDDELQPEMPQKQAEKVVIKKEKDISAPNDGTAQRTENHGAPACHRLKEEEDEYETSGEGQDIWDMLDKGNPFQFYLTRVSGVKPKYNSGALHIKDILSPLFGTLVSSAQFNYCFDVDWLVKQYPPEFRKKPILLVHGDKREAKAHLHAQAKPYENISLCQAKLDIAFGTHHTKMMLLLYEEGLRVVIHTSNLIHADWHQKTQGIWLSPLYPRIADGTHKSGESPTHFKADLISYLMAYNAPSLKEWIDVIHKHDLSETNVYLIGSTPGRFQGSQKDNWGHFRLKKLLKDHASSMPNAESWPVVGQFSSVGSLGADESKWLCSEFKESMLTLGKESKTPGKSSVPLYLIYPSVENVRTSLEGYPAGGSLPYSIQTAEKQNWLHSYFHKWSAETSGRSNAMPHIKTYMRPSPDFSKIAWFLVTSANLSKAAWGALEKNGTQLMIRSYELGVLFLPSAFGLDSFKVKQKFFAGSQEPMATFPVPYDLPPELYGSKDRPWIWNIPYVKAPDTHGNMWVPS

On to `C[C@H](CCC(=O)O)[C@H]1CC[C@@H]2[C@H]3CC[C@H]4C[C@H](O)CC[C@]4(C)[C@@H]3CC[C@@]21C`, for which the Potency in [1] is 100 µM (active).

With `C=C1Nc2ccccc2C(=O)N1c1ccccc1C`, the Potency entry in assay [2], in assay [3], in assay [4], in assay [5] and in [6] was “inactive” throughout.

`OCC(O)[C@H]1O[C@@H]2O[C@H](C(Cl)(Cl)Cl)O[C@@H]2[C@H]1O` (stereo not given in full): the Potency result in assay [2], in assay [3], in assay [4], in [5] and in assay [6] was “inactive” in each case.

Take `C=CC[N+]1(C)CCC23c4c5ccc(O)c4O[C@H]2C(=O)CC[C@@]3(O)C1C5` (stereo not given in full): the Potency entry in assay [2], in assay [3], in [4], in assay [5] and in assay [6] was “inactive” in each case.

In the case of `CC(CO)NC(=O)C1C=C2c3cccc4[nH]cc(c34)CC2N(C)C1` (stereo not given), the Potency result in [2], in [7], in assay [3], in assay [5] and in [6] was “inactive” in each case.

With `COC(C(=O)C(O)C(C)O)C1Cc2cc3cc(OC4CC(OC5CC(O)C(OC)C(C)O5)C(OC(C)=O)C(C)O4)c(C)c(O)c3c(O)c2C(=O)C1OC1CC(OC2CC(OC3CC(C)(O)C(OC(C)=O)C(C)O3)C(O)C(C)O2)C(O)C(C)O1` (stereo not given), the Potency result in assay [2] was “inactive”. Also, the Potency in assay [3] is 0.112 µM (active); in assay [4], 2.69 µM (active); in assay [5], 794 nM (active); in assay [6], 0.426 µM (active).

In the case of `Cc1ccccc1/C=C/C1=NCCN1`, the call in assay [8] was inactive.

For the compound `O=C(c1ccc(Cl)cc1)N1CCN(c2ccc([N+](=O)[O-])c3ncccc23)CC1`, the outcome in assay [8] was inactive.

Turning to `C=C1CC2C(CC[C@]3(C)C(=O)CCC23)[C@]2(C)C=CC(=O)C=C12` (stereo not given in full), the Potency entry in assay [9], in assay [10], in [4] and in assay [5] was “inactive” in each case. Moreover, in assay [11], the compound was called inactive. In assay [2], the Potency was 11.4 µM (active).

On to `O=[N+]([O-])OC1CO[C@H]2C(O[N+](=O)[O-])COC12` (stereo not given in full), for which the Potency result in [9], in assay [10], in assay [2], in [3], in assay [4] and in assay [5] was “inactive” throughout. For the same compound, the Potency result in assay [6] is “inactive”. Besides, in assay [11], the call was inactive.

Turning to `CC(=O)O[C@H]1C[C@H](O[C@H]2[C@@H](O)CC(O[C@H]3[C@@H](O)C[C@H](O[C@H]4CC[C@@]5(C)[C@H](CC[C@@H]6[C@@H]5CC[C@]5(C)[C@@H](C7=CC(=O)OC7)CC[C@]65O)C4)O[C@@H]3C)O[C@@H]2C)O[C@H](C)[C@H]1O[C@@H]1O[C@H](CO)[C@@H](O)[C@H](O)[C@H]1O` (stereo not given in full), in assay [6], the Potency entry was “inactive”.

Turning to `Cc1cc2c(cc1Cl)N(C(=O)Nc1ccc(Oc3cccnc3C)nc1)CC2`, the call in assay [8] was inactive.

As to `O=[N+]([O-])c1ccc2c(c1)S(=O)(=O)C=C2`, the call in [8] was inactive.

`CC[C@@H](CO)Nc1nc(NCc2ccccc2)c2ncn(C(C)C)c2n1`: the Potency result in [12] was “inactive”. Moreover, the outcome in [13], in assay [14] and in assay [8] was inactive.

Regarding `C#CC1(O)C=CC2C3CCC4=CC(=O)CCC4C3CCC21CC` (stereo not given), the Potency in assay [2] was 6.42 µM (active); in assay [3] it was 12.6 µM (active); in [4], 9.53 µM (active); in assay [6], 6.01 µM (active).

In the case of `CC(C)(C)c1ccc(/C=C/C(=O)Nc2ccc3c(c2)OCCO3)cc1`, in assay [8], the compound was classed as inactive.

Take `C[C@@H](N)[C@@H](O)c1ccc(O)c(O)c1`: the Potency result in [3], in [4], in [5] and in [6] was “inactive” each time.

On to `C=C1C(=O)O[C@@H]2[C@H]3O[C@]3(C)CCC=C(C)CC[C@@H]12`, for which the result in assay [8] was inactive.

Regarding `C[C@]12CC[C@H]3[C@@H](CC[C@@]45O[C@@H]4C(=O)C(C#N)C[C@]35C)[C@@H]1CC[C@@H]2O` (stereo not given in full), the Potency entry in assay [2] and in [3] was “inactive” each time.

Take `CC1CC[C@@]2(NC1)OC1CC3C4CC[C@@H]5CC(O)CC[C@@]5(C)C4CC[C@]3(C)C1C2C` (stereo not given in full): the Potency result in [9], in assay [10], in assay [2] and in [5] was “inactive” each time. Also, the result in assay [11] was inactive. Also, the Potency in assay [3] was 12.6 µM (active).

Regarding `O=C1CC2OCC=C3CN4CC[C@]56c7ccccc7N1C5C2[C@H]3C[C@H]46` (stereo not given in full), the Potency entry in assay [2], in assay [7] and in assay [4] was “inactive” each time. In addition, the Potency in assay [3] was 11.2 µM (active); in assay [6], 3.38 µM (active).

For the compound `CC(Cc1ccccc1)N(C)C` (stereo not given), the Potency result in assay [2], in [4] and in [5] was “inactive” in each case.
